Shown are actives, neighbours in structure and some others; about 3.7% of the full set was active somewhere.
Nrf2 block: blocks Nrf2 signaling; A549 ARE-Fluc reporter, luciferase luminescence, 18-24 h; Potency, µM (titrated, usually from 46 µM), inactives show top-dose activity change, negative = inhibition, usual class: inhibitors; actives 2.1% (n = 360,000); AID 504444; further: on the % scale 0 is the no-effect control and ±100 the full control effect; nearly all actives have a fitted effect of over 60% in size
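Nrf2 function is reported as luminescence of an ARE-controlled luciferase in A549 cells. Compounds were tested at several concentrations, and a CellTiter-Fluor read on the same wells flagged cytotoxicity.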
A549 tox: kills or reduces viability of A549 cells in Nrf2 counter-screen; Potency, µM (highest dose often 46 µM), without a hit: top-dose activity change, negative = cytotoxicity, usual class: inhibitors; actives 0.16% (n = 390,000); A549 ARE-Fluc cells, CellTiter-Fluor viability, 18-24 h; further: on the % scale 0 is the no-effect control and ±100 the full control effect
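Cytotoxicity counterscreen: CellTiter-Fluor fluorescence was measured in A549 ARE_Fluc cells after 18-24 h of compound exposure in a concentration series. The subsequent BugLite luminescent read reports ARE-luciferase activity.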
ELG1 repair inh: ELG1-dependent DNA repair inhibition; Potency, µM (doses to about 46.1 µM), for inactives: at the top dose activity change, negative = inhibition, hits mostly inhibitors; HEK293T ELG1-luciferase reporter, luminescence, 16 h; DNA damage induced by 5-fluorouridine; actives 2.3% (n = 330,000); further: on the % scale 0 is the no-effect control and ±100 the full control effect; nearly all actives have a fitted effect of over 55% in size
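DMSO vehicle served as the neutral condition. Each well held 2,000 cells given 5-fluorouridine plus compound; after 16 hr at 37 °C/5% CO2, ONE-Glo was added and luciferase measured 30 min later.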
Nrf2 ARE act: Nrf2 pathway activation; actives 0.31% (n = 410,000); AREc32 ARE-luciferase reporter (MCF7-derived line), luminescence, 24 h; Potency, µM (doses to about 46.1 µM), for the others: at the top dose activation, most hits filed as activators; further: % of control where 0% means no effect; nearly all actives have a fitted effect of over 65% in size
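ARE activation measured as luciferase luminescence (Steady-Glo, 30 min RT) in AREc32_Fluc cells after 24 hr compound exposure at 37 deg C, 5% CO2; cells seeded overnight at 1000/well in OPTI-MEM, 5% FBS.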
The depositor's hits bear a star; u = inconclusive; x = no result given. The call rests on the fitted dose curve; in most records, active means well fitted curve in the direction sought with a large enough effect; inconclusive means small, poorly fitted or top-dose-only effect, or another doubt; inactive means no such curve, though single readings can be large; an effect the other way counts as inactive or inconclusive. Potency means the concentration at half of the fitted maximal effect.

SMILES	Nrf2 block	A549 tox	ELG1 repair inh	Nrf2 ARE act
Cc1ccc(O)c(NC(=O)c2cc(-c3ccccc3)on2)c1	26.0%	-2.4%	u	7.3%
CCOC(=O)c1noc2ncn(CC(=O)Nc3ccc(C)c(F)c3)c(=O)c12	x	2.8%	x	-0.9%
CC(C)c1ccc(-c2csc3ncnc(N4CCN(C)CC4)c23)cc1	-26.1%	-17.4%	11.6µM*	-0.3%
COc1cc(Cc2nccc3cc(OC)c(OC)cc23)c(S(=O)(=O)O)cc1OC	3.6%	2.8%	0.4%	0.0%
CC(C)(C)c1ccc(OCC(O)CSc2ncn[nH]2)cc1 (configuration not stated)	14.6µM*	0.0%	u	-1.0%
Cn1cccc1C(=O)Nc1ccc(Cl)c(S(=O)(=O)N2CCCCC2)c1	u	2.0%	u	3.5%
COCCCN1C(=O)c2[nH]nc(-c3ccccc3O)c2C1c1ccc(OCc2ccccc2)cc1 (configuration not stated)	25.9µM*	u	x	-5.6%
Cn1c(=O)c2c(ncn2CC(=O)Nc2cccc(Cl)c2Cl)n(C)c1=O	-9.1%	6.9%	x	-0.3%
COc1ccc(-c2csc3nc(C)nc(N4CCCCC4)c23)cc1OC	-20.0%	-1.4%	u	15.8µM*
CN(C)CCNc1ncnc2ccc(-c3ccc4c(c3)OCO4)cc12	0.0%	6.1%	x	x
Cc1nn(-c2ccccc2)c(C)c1/C=N/NC(=O)c1cc(-c2cccc3ccccc23)n[nH]1	-11.2%	-6.3%	16.4µM*	0.7%
COc1ccc(NC(=O)c2oc3ccccc3c2NC(=O)Cc2coc3ccc(C)cc23)cc1	-19.7%	-8.0%	x	3.4%
CSc1cccc(NC(=O)C2CCN(S(=O)(=O)c3ccc4[nH]c5c(c4c3)CCCCC5)CC2)c1	u	-3.7%	x	-0.4%
COCCNC(=O)C1(C)CCN(C(=O)c2cc(C)nn2C(C)(C)C)C1 (configuration not stated)	x	x	x	-0.8%
COCCCNC(=O)CSc1nc(-c2cccc(F)c2)[nH]c1-c1ccccc1	14.6µM*	-23.8%	x	0.1%
CCN(CC)S(=O)(=O)c1ccc(OC)c(NC(=O)/C=C/c2ccco2)c1	3.5%	0.6%	23.1µM*	u
N#CC1=C(SCC(=O)NC23CC4CC(CC(C4)C2)C3)NC(=O)C(C#N)C12CCCCC2 (configuration not stated)	14.6µM*	u	13µM*	0.7%
COc1ccccc1NC(=S)N1CCN(C/C=C/c2ccccc2)CC1	14.8%	-0.1%	u	2.2%
COCCNC(=O)c1cnn2c(C(F)(F)F)cc(-c3ccc(C)cc3)nc12	u	3.5%	5.8µM*	1.4%
CC1CCN(S(=O)(=O)c2ccc(C(=O)Nc3ccccc3-c3nc4ccccc4[nH]3)cc2)CC1	25.9µM*	-8.8%	16.4µM*	0.0%
CCN(c1ccccc1)S(=O)(=O)c1cccc(C(=O)Nc2ccc(C)cn2)c1	u	5.6%	u	0.4%
CN(C)c1cc[n+](CC(=O)c2ccc(-c3ccccc3)cc2)cc1	u	-20.3%	2.59µM*	0.0%
CCOc1ccc(S(=O)(=O)N2CCC(C(=O)NC3CCCCC3)CC2)cc1	u	-14.8%	1.6%	0.0%
CN(C)C(=O)CSc1nc2ccccc2n1Cc1ccccc1	-0.7%	0.9%	11.5%	0.5%
CCCn1c(NC(=O)c2ccccc2Br)nc2ccccc21	-0.8%	-14.2%	0.0%	6.3%
SMILES	Nrf2 block	A549 tox	ELG1 repair inh	Nrf2 ARE act
COc1cccc(C(NC(C)=O)c2ccc3cccnc3c2O)c1 (configuration not stated)	u	-1.0%	u	3.5%
CCOc1cc(CNCCc2ccc(S(N)(=O)=O)cc2)ccc1OCc1ccc(Cl)cc1	x	u	u	-2.5%
COc1ccc(Cl)cc1NC(=O)c1cc(C)no1	6.8%	5.3%	-2.3%	8.91µM*
COC(=O)c1cc(CN2CCN(c3ccccc3C)CC2)ccc1O	x	-6.2%	23.1µM*	-0.3%
COc1ccc(Nc2nc(Nc3ccc(OC)cc3)nc(-n3[nH]c(=O)c(C)c3C)n2)cc1	u	u	2.31µM*	10.0%
CCOc1cccc(-c2nnc3n2N=C(c2cc(OC)ccc2OC)CS3)c1	u	-6.5%	5.17µM*	0.1%
COc1cc(NC(=O)COC(=O)c2cnccn2)c(C)cc1[N+](=O)[O-]	8.4%	1.9%	4.1%	-0.6%
CCOC(=O)c1c(NC(C)=O)sc2c1CCN(Cc1ccccc1)C2	13.4%	6.9%	3.1%	0.8%
CC(=O)NC1=CC(=O)c2nonc2C1=O	2.91µM*	7.31µM*	x	x
Oc1ccc(Nc2nc(-c3ccccc3)nc3ccccc23)cc1	u	-19.3%	u	-0.4%
Cc1ccc(-n2ncc3c(N4CCCCCC4)ncnc32)cc1C	x	7.6%	x	-1.2%
NC(Cc1ccc(C(F)(F)F)cc1)c1csc(NC(=O)Nc2ccccc2Oc2ccccc2)n1 (configuration not stated)	x	x	x	-3.0%
O=C1C=C(Nc2ccccc2C(=O)O)c2ccccc2C1=O	3.0%	u	25.9µM*	-1.0%
NC(=O)CSc1nc2ccccc2c(=O)n1Cc1ccco1	x	2.3%	-4.0%	-0.6%
CCCN(CCC)S(=O)(=O)c1ccc(C(=O)N2CCCc3ccccc32)cc1	18.4µM*	-22.4%	u	-0.4%
COC(=O)c1scc(C)c1NC(=O)c1ccccc1F	u	2.4%	21.8%	12.6µM*
CCC1CCCCN1S(=O)(=O)c1ccc(C(=O)Nc2nnc(C3CC3)o2)cc1 (configuration not stated)	u	-4.3%	u	-0.9%
O=C(COC(=O)c1c[nH]c2ccccc12)Nc1ccccc1	22.4%	-0.5%	-0.2%	1.7%
N=C(N)SCc1ccc(Cl)cc1Cl	u	u	10.3µM*	0.1%
Cc1ccc(-c2csc3ncnc(-n4cnc5ccccc54)c23)cc1	12.9%	-2.3%	10.3µM*	-0.1%
CCOc1cccc(CN2CCC(n3nccc3NC(=O)CCCc3ccccc3)CC2)c1	1.5%	3.3%	6.51µM*	0.6%

Screening data deposited in PubChem by National Center for Advancing Translational Sciences (NCATS).
